Screening data as filed in PubChem.
This is a sample that favours compounds with a hit; in the whole collection about 18% have one here.
CtBP-E1A blk – blocks the CtBP interaction with E1A; AlphaScreen GST-E1A/His-CtBP binding, 1536-well; hits give low values; activity change, % (test concentration not listed); 0.49% of 340,000 active; AID 651724; in the data active = activity change below about -65%; inconclusive = mostly about -30% to -63%
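Steps: dispense buffer (Tris pH 8.0, NaCl 300 mM, TCEP 1 mM, BSA, Tween 20); add 5X protein mix (GST-E1A, His-CtBP, 125 nM each); pin 23 nL compound; 2 h at 37 °C, dark; add 5X beads (50 ug/mL); 1 h; read.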
DT40 TDP1 no CPT – qHTS for Inhibitors of human tyrosyl-DNA phosphodiesterase 1 (TDP1): qHTS in cells in absence of CPT | DT40 Tdp1-/- hTDP1 cells, no CPT, ATP luminescence, 48 h | Potency, µM (series often up to 46.2 µM), for the others: top-dose activity change, negative = growth inhibition, hits mostly inhibitors | 15% of 420,000 active | AID 686978, 2013; note: potency is the fitted concentration of half-maximal effect; nearly all actives have a fitted effect of over 55% in size
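Readout: luminescence from CellTiter-Glo after 30 min in the dark at RT. Cells: DT40 Tdp1-/- with stable hTDP1, 400/well. Exposure: compounds alone, ≥48 hr, 37 °C.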
TDP1 inh – inhibitors of human tyrosyl-DNA phosphodiesterase TDP1; Q9NUW8; recombinant TDP1, AlphaScreen DNA substrate cleavage; Potency, µM (top dose mostly 130 µM), for inactives: at the top dose activity change, negative = inhibition, usual class: inhibitors; 0.28% of 350,000 active; note: potency is the fitted concentration of half-maximal effect; nearly all actives have a fitted effect of over 40% in size
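Enzyme-compound mixtures sat 15 min at room temperature, followed by a 5 min reaction with 15 nM final substrate and 10 min with AlphaScreen beads. Recombinant human Tdp1 was used at 1 nM final.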
TDP1 cell CPT – growth inhibition of DT40 Tdp1-/-;hTDP1 cells with camptothecin (screen for TDP1 inhibitors) | 12% of 420,000 active | AID 686979 | Potency, µM (top dose mostly 46.2 µM), for inactives: at the top dose activity change, negative = growth inhibition, usual class: inhibitors | chicken DT40 Tdp1-/-;hTDP1 cells + 20 nM CPT, ATP luminescence, 48 h; note: potency is the fitted concentration of half-maximal effect; nearly all actives have a fitted effect of over 55% in size
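Cell growth measured by CellTiter-Glo luminescence after a minimum 48 h, 37 C compound exposure with 20 nM CPT in Tdp1-knockout DT40 cells stably expressing hTDP1, seeded 400/well; qHTS titration format.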
IL-1B inflam inh – blocks inflammasome-driven IL-1 beta release; activity change, % at 57.5 µM; 4.7% of 360,000 active; THP-1 LPS/ATP IL-1B secretion, AlphaLISA, 16 h; hits give low values; in the data active = activity change below about -50%; inconclusive = mostly about -30% to -49%
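THP-1 cells pretreated 1 hr with compounds (up to 57.5 uM final), then stimulated with LPS (250 ng/mL final) plus ATP (1.25 mM final); secreted IL-1B measured by AlphaLISA after 16 hr, decreased signal indicating inhibition.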
Six1-Eya2 blk – inhibitors of human Six1/Eya2 interaction. Q15475+O00167. AlphaScreen GST-Six1/His-Eya2 binding, biochemical; hits give low values. activity change, % (no concentration beside the values). 0.56% of 360,000 active. AID 651725; in the data active = activity change below about -65%; inconclusive = mostly about -30% to -63%
Target sequence (O00167 whole entry, looked up): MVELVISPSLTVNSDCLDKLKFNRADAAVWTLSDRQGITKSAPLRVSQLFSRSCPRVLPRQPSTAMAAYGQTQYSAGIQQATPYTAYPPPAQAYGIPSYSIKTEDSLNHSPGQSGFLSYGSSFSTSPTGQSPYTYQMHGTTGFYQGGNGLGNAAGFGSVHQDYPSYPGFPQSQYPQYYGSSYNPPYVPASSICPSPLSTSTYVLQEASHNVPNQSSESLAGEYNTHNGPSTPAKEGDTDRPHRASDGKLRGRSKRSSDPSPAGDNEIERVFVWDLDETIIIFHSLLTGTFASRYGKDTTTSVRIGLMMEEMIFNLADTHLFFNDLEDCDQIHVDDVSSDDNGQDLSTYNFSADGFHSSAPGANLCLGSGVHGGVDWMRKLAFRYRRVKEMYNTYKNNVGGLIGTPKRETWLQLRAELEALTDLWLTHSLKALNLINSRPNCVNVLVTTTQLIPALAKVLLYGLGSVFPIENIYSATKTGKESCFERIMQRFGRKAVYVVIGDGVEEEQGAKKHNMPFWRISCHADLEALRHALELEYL
Target sequence (Q15475 whole entry, looked up): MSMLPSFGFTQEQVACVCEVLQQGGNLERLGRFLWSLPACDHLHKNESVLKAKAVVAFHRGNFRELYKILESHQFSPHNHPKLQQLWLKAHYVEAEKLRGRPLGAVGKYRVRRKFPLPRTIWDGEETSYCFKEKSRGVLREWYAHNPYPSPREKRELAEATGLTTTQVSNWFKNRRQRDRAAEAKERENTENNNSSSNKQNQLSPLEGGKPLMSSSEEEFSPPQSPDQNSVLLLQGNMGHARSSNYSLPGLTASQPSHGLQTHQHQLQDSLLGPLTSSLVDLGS
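Homogeneous AlphaScreen proximity assay pairing GST-Six1 with His-tagged Eya2 (added as 5X mix: 250 nM and 500 nM) in 50 mM Tris pH 8.0, 300 mM NaCl, 1 mM TCEP. Glutathione donor and nickel acceptor beads; 1 h, 37 °C, dark.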
Starred values were filed as active, the others as inactive; i = inactive; ? = inconclusive; nt = not tested or not shown; [ ] = remark or other dose. Unless noted, calls come from the whole dose curve; as a rule, active = well fitted curve in the direction sought with a large enough effect; inconclusive = small, poorly fitted or top-dose-only effect, or another doubt; inactive = no such curve, though single readings can be large; an effect the other way counts as inactive or inconclusive. % is set by controls: 0 for no effect and ±100 for the full control effect.

SMILES	CtBP-E1A blk	DT40 TDP1 no CPT	TDP1 inh	TDP1 cell CPT	IL-1B inflam inh	Six1-Eya2 blk
CCc1ccc(CN2CCC(n3nccc3NC(=O)c3ccccc3C)CC2)cc1	-9	?	0%	21µM*	-19	-13
O=C(Nc1ccccc1)C1=C(Nc2ccccc2)CSC1	1	-11%	nt	-21%	-22	-4
CCCCCCCCCCCCCCCCn1cc[n+](Cc2ccccc2)c1C	nt	nt	2%	nt	nt	nt
CC/C(O)=C1\C(=O)CC(c2ccccc2)CC1=NCCc1c(C)[nH]c2ccc(C)cc12 (configuration not stated)	4	23µM*	0%	?	11	0
Cc1cc(C(=O)CSc2nc3ccccc3o2)c(C)n1CC1CCCO1 (configuration not stated)	-8	18µM*	2%	9.2µM*	6	0
COc1cc(/C=C/C(=O)OCC(=O)NC(=O)NC(C)C)ccc1OCC#N	3	?	3%	9%	8	-4
Cc1ccc2c(c1)C(O)(c1c(C)[nH]c3ccccc13)C(=O)N2 (configuration not stated)	-3	-19%	4%	4%	32	-6
CC(C)CC(OC(=O)c1cccs1)C(=O)NCc1ccco1 (configuration not stated)	-1	?	-3%	-28%	1	-1
COC(=O)c1ccc(NC(=O)c2ccc3nccnc3c2)cc1	-20	29µM*	-3%	-24%	-27	-12
CCN(CC)c1ccc(C(=O)NNC(=O)C2CCN(c3ncnc4sc(C)c(C)c34)CC2)cc1	-2	?	nt	?	-4	-11
Cc1onc(-c2ccccc2)c1C(=O)OCC(=O)Nc1ccccc1Cl	2	18µM*	nt	?	-1	-10
Cc1cc(C)c2nc(C)cc(Nc3ccc(C(=O)N4CCOCC4)cc3)c2c1	3	-23%	nt	5%	-65*	1
COc1ccc(-c2cnnn2-c2ccc(NC(=O)c3ccc(S(=O)(=O)N4CCCCC4)cc3)cc2)cc1OC	0	12µM*	0%	21µM*	-22	3
CCCOc1ccc(CN2C(=O)C(=O)c3cccc(C)c32)cc1	nt	1.8µM*	10%	1.3µM*	nt	nt
CCCC(=O)Nc1nc2c(s1)CC(C(C)(C)C)CC2 (configuration not stated)	nt	21µM*	-3%	18µM*	nt	nt
O=C(c1ccc(Cl)c(S(=O)(=O)N2CCc3ccccc32)c1)N1CCN(c2ccccc2O)CC1	8	23µM*	-5%	?	-73*	2
COC(=O)c1cc(=O)c2c(ccc3oc(=O)ccc32)[nH]1	-2	-5%	nt	-25%	7	-7
Cc1onc(-c2ccccc2)c1C(=O)OCC(=O)Nc1ccc(Cl)cc1	-2	?	-2%[56.1 µM]	?	0	6
CCCNC1CCS(=O)(=O)C1 (configuration not stated)	5	0%	4%	-4%	21	8
O=C(Nc1ccccn1)c1cc2cc([N+](=O)[O-])ccc2s1	nt	-30%	nt	2%	-6	-4
CC(C)(C)N=C1NN=C(c2ccc(Cl)cc2)CS1	nt	18µM*	nt	?	-1	-2
Nc1cccc(Oc2cnccn2)c1	nt	6%	nt	7%	1	10
COc1ccccc1CC(=O)Nc1ccc2nc(N3CCC(C)CC3)cc(C)c2c1	nt	?	-3%	-21%	nt	nt
Cc1ccc(NC(=O)N2CCN(c3ccc(Cl)c(Cl)c3)CC2)cc1	nt	3.3µM*	4%	?	nt	nt
O=c1c2ccccc2sc2c(CO)ccc(NCCN3CCCCC3)c12	?	0.92µM*	nt	0.41µM*	-101*	?
SMILES	CtBP-E1A blk	DT40 TDP1 no CPT	TDP1 inh	TDP1 cell CPT	IL-1B inflam inh	Six1-Eya2 blk
O=C(CCl)Nc1cccc(Oc2cnccn2)c1	-9	9.2µM*	nt	18µM*	-88*	4
CSc1ncccc1C(=O)OCC(=O)NC(C)(C)C	5	6%	2%	-4%	35	3
CS(=O)(=O)N(CC(=O)N1CCCC1)c1ccc(Cl)c(Cl)c1	0	-1%	2%	-5%	-1	-3
O=C(Nc1ccccc1CC[N+](=O)[O-])N1CCN(c2ccccc2)CC1	5	?	3%	?	7	-3
c1ccc(CSc2nnc(Cc3ccccn3)o2)cc1	-7	-14%	5%	-27%	?	-5
COc1ccc(S(=O)(=O)N2CCN(C3CC4CCC3C4)CC2)cc1 (configuration not stated)	0	-10%	10%	3%	?	-16
CC(C)C(=O)OC/C(O)=C(\C#N)c1nc2ccccc2[nH]1	-4	-8%	8%	4%	80	-9
COc1cc(C=C2C(=O)C=CC2=O)ccc1O	7	0.26µM*	nt	0.16µM*	-113*	-74*
CCOc1ccc(NC(=O)N2CCc3ccccc3C2)cc1	3	-14%	4%[56.1 µM]	-18%	-7	-8
Cc1n[nH]c(C)c1C(=O)CC1(O)C(=O)N(CCc2ccccc2)c2ccc(Cl)cc21 (configuration not stated)	-1	23µM*	7%	?	5	-6
Cc1ccccc1NC(=O)c1oc(=O)c2ccccc2c1-c1ccccc1	14	?	2%	-2%	28	3
O=[N+]([O-])c1cccc(-c2cc(-c3cc(Br)ccc3O)[nH]n2)c1	-8	21µM*	-1%	?	-89*	-18
CN(Cc1ccco1)S(=O)(=O)c1ccc(CN2C(=O)c3cccnc3C2=O)s1	-6	0%	3%	12%	13	-9
CC(=O)Nc1nc(-c2ccc3c(c2)OCO3)cs1	-3	-14%	nt	?	-53*	-5
Cc1ccc(S(=O)(=O)N2C[C@@H]3CCCC[C@@H]3[C@@H](C)[C@H]2CC(=O)c2ccccc2)cc1	1	13µM*	nt	15µM*	7	-2
